Data on 40 molecules can be found in PubChem BioAssay (Tox21).

Inconclusive results are not listed. Where a call stands in place of a potency, no number is given. Values without a mark were called inactive. Calls of active or inactive are those of the source. The call rests on the fitted dose curve; in most records, active means well fitted activation curve with a large enough effect in the signal ratio in the repeat runs (not every such curve was filed as active); inconclusive means weak or mixed curves, or effect the other way; inactive means flat fitted curve, though single readings scatter; the % refers to the signal ratio.

This assay is described as follows: qHTS assay to identify small molecule agonists of the endoplasmic reticulum stress response signaling pathway (AID 1159516). To be noted: ESRE-bla HeLa, ER stress beta-lactamase reporter, 5 h; series mostly up to 61 µM. The text has this: National Center for Advancing Translational Sciences [NCATS]
NIH Chemical Genomics Center [NCGC]
U.S. Environmental Protection Agency [EPA]
National Institutes of Environmental Health Sciences [NIEHS]
National Toxicology Program [NTP]
U.S. Food and Drug Administration [FDA]
Endoplasmic Reticulum (ER) plays an important role in cellular signaling, protein folding/maturation, stress response, lipid biosynthesis, calcium storage and release etc. Under stress conditions, proteins in ER misfold or unfold, and leading to the expression of ER stress responsive genes. ER stress has been associated with a variety of pathophysiological conditions such as cancer, inflammation, neurodegenerative diseases, diabetes, ischemic heart disease etc. To identify the compounds that induce ER stress response, an ER stress reporter cell line, CellSensor ESRE-bla HeLa (Life Technologies, Carlsbad, CA) containing a beta-lactamase reporter gene under control of the Endoplasmic reticulum Stress Response Element (ESRE) was used to screen Tox21 10K compound library.
Tox21 Assay Protocol Summary:
ESRE-bla HeLa cells were dispensed at 1,500 cells/6 uL of assay medium per well into black wall/clear-bottom 1536-well plates using a Multidrop Combi (ThermoFisher Scientific, Waltham, MA) dispenser. After the assay plates were incubated at 37 C and 5% CO2 for an overnight, 23 nL of compounds dissolved in DMSO, positive controls or DMSO only was transferred to the assay plate by a Pintool station (Kalypsys, San Diego, CA). The assay plates were incubated at 37 C and 5% CO2 for 5 hr. One uL of LiveBLAzer B/G FRET substrate (Life Technologies) was added using a Flying Reagent Dispenser (Aurora Discovery, San Diego, CA) and the plates were incubated at room temperature for 2 hr. Fluorescence intensity (405 nm excitation, 460 nm and 530 nm emissions) was measured using an Envision plate reader (PerkinElmer, Shelton, CT).
Take `CCN(CCO)CCCC(C)Nc1ccnc2cc(Cl)ccc12` (stereo not given): the activation is -0.628% [at 6.95 µM].

Consider `CC/C(=C\C(=N/O)C(N)=O)C(C)[N+](=O)[O-]` (stereo not given), for which the Potency entry was “inactive”. Same read-out and setting: the same measure for `C=CC[N+]1([C@H]2C[C@H]3[C@@H]4CC[C@H]5C[C@H](OC(C)=O)[C@@H](N6CCCCC6)C[C@]5(C)[C@H]4CC[C@]3(C)[C@H]2OC(=O)CC)CCCCC1`: “inactive”; for `CC(=O)c1ccc2c(c1)[C@H](NC(=O)c1ccc(F)cc1)[C@@H](O)C(C)(C)O2`: “inactive”; for `C=C(C)C(=O)OCCOc1ccccc1`: “inactive”. On the same count and under the same terms, the same measure for `C1CCC2OC2C1` (stereo not given): “inactive”; for `O=C(O)[C@@H]1[C@H]2C[C@H]3c4[nH]c5ccccc5c4CCN3C[C@@H]2CC[C@@H]1O`: “inactive”; for `CCOC(=O)CC(C)C`: “inactive”. Same read-out and setting: the same measure for `SC1CCCC1`: “inactive”. Turning to `Cc1cc(O)ccc1N`, the Potency result was “inactive”. The same measure, in the same setting: the same measure for `CCCCCCCC/C=C\CCCCCCCC(N)=O`: “inactive”; for `CC(=O)OC/C=C/c1ccccc1`: “inactive”; for `O=c1[nH]cnc2ccccc12`: “inactive”. Still for that read-out and setting: the same measure for `C=CC(C)(CCC=C(C)C)OC(=O)c1ccccc1` (stereo not given): “inactive”; for `CC(=O)SCc1ccco1`: “inactive”; for `CC(C)(C)C(=O)OCOP(=O)(COCCn1cnc2c(N)ncnc21)OCOC(=O)C(C)(C)C`: “inactive”. Same read-out and setting: the same measure for `CCCCC(CC)COCCCN` (stereo not given): “inactive”. In the case of `c1ccc(-c2nc[nH]c2-c2ccccc2)cc1`, the Potency entry is “inactive”. Same read-out and setting: the same measure for `CC(=O)N(CC(=O)N(C)C)c1ccccc1`: “inactive”. Consider `CC(C)(Oc1ccc(Cl)cc1)C(=O)OCCCOC(=O)C(C)(C)Oc1ccc(Cl)cc1`, for which the Potency result was “inactive”.

For `Cc1cccc(C(C)(C)C)c1O`, the Potency result is “inactive”. Still for that read-out and setting: the same measure for `Cc1ncsc1CCO`: “inactive”; for `c1ccc(CNCc2ccccc2)cc1`: “inactive”. `CCCCCOC(=O)c1ccc(O)cc1`: the Potency entry was “inactive”. Still for that read-out and setting: the same measure for `O=C(Cl)c1ccc([N+](=O)[O-])cc1`: “inactive”; for `CN1CCN(C2=Nc3cc(Cl)ccc3Nc3ccccc32)CC1`: “inactive”. For `CC1(C)CCC(C)(C)c2cc(NC(=O)c3ccc(C(=O)O)cc3)ccc21`, the Potency entry was “inactive”. The same measure, in the same setting: the same measure for `Oc1ccc(Cc2ccccc2)cc1`: “inactive”. Same read-out and setting: the same measure for `O=c1c2ccccc2nnn1CCl`: “inactive”; for `NC(N)=N/N=C/c1c(Cl)cccc1Cl`: “inactive”; for `Cc1cccc(OCCOc2cccc(C)c2)c1`: “inactive”.

Turning to `CC(C)CCCC(C)CCO` (stereo not given), the Potency entry is “inactive”. On the same count and under the same terms, the same measure for `C=C(C)C(=O)OCCN(C)C`: “inactive”; for `CC(Cc1cccc(C(F)(F)F)c1)NCCOC(=O)c1ccccc1` (stereo not given): “inactive”; for `CC(=O)/C=C/C1C(C)=CCCC1(C)C` (stereo not given): “inactive”.

Regarding `N#Cc1c(F)cccc1F`, the Potency entry is “inactive”. On the same count and under the same terms, the same measure for `CCN(CC)C(C)=O`: “inactive”; for `CN(C)CCCOc1nn(Cc2ccccc2)c2ccccc12`: “inactive”; for `Cc1occc1S`: “inactive”. Same read-out and setting: the same measure for `Oc1ccc2c(c1)OCO2`: “inactive”.
